Results filed as inconclusive are left out. Values without a mark were called inactive. Calls of active or inactive are those of the source. The call rests on the fitted dose curve; in most records, active means well fitted inhibition curve with a large enough effect; inconclusive means small, poorly fitted or top-dose-only effect; inactive means flat fitted curve, though single readings scatter. Starred links: 1 amine or outer side, 2 acyl side, 3 side chain; linkers in the order of their positions; H or OH if unused. Positions of bridges follow the written chain, without caps; N, C: chain ends. Non-standard residues stand in square brackets, D forms with d. Residues, ends and D or L forms follow the SMILES beside them. Chains are numbered I, II in the order given. ξ: configuration not given here. *: point of attachment. Actinocin(9to1) = Cc1c2oc3c(C)ccc(C(=O)[*:1])c3nc-2c(C(=O)[*:2])c(N)c1=O; ξNMeV = CNC(C(=O)O)C(C)C; Cbz = O=C(OCc1ccccc1)*; Nva = CCC[CH](N)C(=O)O; ξV = CC(C)C(N)C(=O)O; Sar = CNCC(=O)O

The experiment can be described thus: qHTS for characterization and localization of zebrafish homologs of the human ABCB1 multidrug transporter: empty vector transfected cells. As to conditions: empty vector transfected control cells, CellTiter-Glo luminescence viability, 72 h; series mostly up to 46.1 µM; activity change, negative = inhibition: at the top concentration. An excerpt:
The zebrafish has emerged as a potential model to study the blood-brain barrier (BBB) given its similarities with mammalian systems. However, little information has been available with regard to homologous ATP-binding cassette transporters expressed at the zebrafish BBB. Two transporters that are highly expressed at the human BBB are P-glycoprotein (P-gp, encoded by the ABCB1 gene) and ABCG2 (encoded by the ABCG2 gene). In this study, we focus on characterization of P-gp homologs in the zebrafish, which has two genes that are homologous to human ABCB1 - abcb4 and abcb5. We generated stably-transfected cell lines to determine their substrate specificities. […] Zebrafish abcb4 also colocalized with claudin 5 expression in brain endothelial cells.
A high-throughput screen was performed as previously described on empty vector transfected cells, P-gp-overexpressing MDR-19 cells and cells transfected with full-length zebrafish abcb4 (ZF Abcb4) or abcb5 (ZF Abcb5). Briefly, cells were plated into 1536-well plates at a density of 500 cells/well in 5 uL media. P-gp substrate compounds (approximately 90) selected from our previous study were then added at varying concentrations using a 1536-head pin tool (Kalypsis, San Diego, CA) and plates were incubated at 37C in 5% CO2 for 72 h. CellTiter-Glo reagent (Promega) was dispensed into the wells, incubated for 5 min and luminescence was read on a ViewLux instrument (Perkin-Elmer).
Cytotoxic compounds were defined as those that yielded a curve class of -1.1, -1.2, -2.1, -2.2, -2.3, or -2.4, a maximum response of >50% and an AC50 of < 10 uM. All compounds from screening analysis were tested in Vector (empty vector control), MDR-19 (P-gp overexpressing), zebrafish abcb4 (ZF Abcb4) and abcb5 (ZF Abcb5) expression cell lines.
1. Tobie D Lee, Olivia W Lee, Kyle R Brimacombe, Lu Chen, Rajarshi Guha, Sabrina Lusvarghi, Bethilehem G Tebase, Carleen Klumpp-Thomas, Robert W Robey, Suresh V Ambudkar, Min Shen, Michael M Gottesman, Matthew D Hall. A High-Throughput Screen of a Library of Therapeutics Identifies Cytotoxic Substrates of P-glycoprotein. Mol Pharmacol. 2019, Nov;96(5):629-640.
In general terms: Quantitative high-throughput screening tests each substance at several concentrations.
Take `CC(C)(C)c1cnc(CSc2cnc(NC(=O)C3CCNCC3)s2)o1`: the Potency is 1080 nM (active).

Take `Cc1ccc(-c2ncn(-c3ccc(Nc4nccc(-c5cccc(N6CCOCC6)c5)n4)cc3)n2)cn1`: the Potency is 3320 nM (active).

In the case of `N=C(N)c1ccc(OCCCCCOc2ccc(C(=N)N)cc2)cc1`, the Potency is 2640 nM (active). Still for that read-out and setting: with `Cn1cc(-c2[nH]c3cc(NC(=O)[C@H](N)C4CCCCC4)cc4c3c2C=NNC4=O)cn1` the figure was 418 nM (active); with `C[C@@H](Oc1cc(-n2cnc3ccc(CN4CCN(C)CC4)cc32)sc1C(N)=O)c1ccccc1C(F)(F)F`, 37.2 nM (active); with `CC(C)C[C@H](NC(=O)[C@@H](NC(=O)c1cccc(-c2ccccc2)n1)[C@@H](C)O)B(O)O`, 74.3 nM (active). On the same count and under the same terms, the value for `CCS(=O)(=O)c1cccc(-c2cc(C(=O)NC3CCN(C)CC3)c(C)c3[nH]c4ncc(C)cc4c23)c1` was 2350 nM (active). The same measure, in the same setting: with `CC(C)C[C@H](NC(=O)[C@H](CCc1ccccc1)NC(=O)CN1CCOCC1)C(=O)N[C@@H](Cc1ccccc1)C(=O)N[C@@H](CC(C)C)C(=O)[C@@]1(C)CO1` the figure was 46.9 nM (active). In the case of `NC(=O)Nc1cc(-c2cccc(F)c2)sc1C(=O)N[C@H]1CCCNC1`, the Potency was 590 nM (active). As for `CC1(C)CC[C@]2(C(=O)OC3OC(CO)C(O)C(O)C3O)CC[C@]3(C)C(=CCC4[C@@]5(C)CC[C@H](OC6OC(C(=O)O)C(O)C(O)C6O)C(CO)(CO)C5CC[C@]43C)[C@@H]2C1` (stereo not given in full), the Potency is 2230 nM (active). With `CCC(C)C(=O)OC1CC(O)C23C4OCC5(C(O)CC2C1(C)C(O)O4)C3C(=O)C(O)C1(C)C(O)(c2ccoc2)CC2OC251` (stereo not given), the Potency is 1100 nM (active). Same read-out and setting: with `Cc1c2oc3c(C)ccc(C(=O)N[C@@H]4C(=O)NC(C(C)C)C(=O)N5CCC[C@H]5C(=O)N(C)CC(=O)N(C)C(C(C)C)C(=O)O[C@@H]4C)c3nc-2c(C(=O)N[C@@H]2C(=O)NC(C(C)C)C(=O)N3CCC[C@H]3C(=O)N(C)CC(=O)N(C)C(C(C)C)C(=O)O[C@@H]2C)c(N)c1=O` (stereo not given in full) (I: T[ξV]P[Sar][ξNMeV] / II: T[ξV]P[Sar][ξNMeV]; ester I:1-I:C, II:1-II:C; linker I:N-II:N via Actinocin(9to1)) the figure was 7.4 nM (active); with `Cc1nc(Nc2n[nH]c3c2CN(C(=O)N[C@H](CN(C)C)c2ccccc2)C3(C)C)c2sccc2n1`, 41.8 nM (active); with `COC[C@H](NC(=O)c1cnc(C)s1)C(=O)N[C@@H](COC)C(=O)N[C@@H](Cc1ccccc1)C(=O)[C@@]1(C)CO1`, 166 nM (active). Same read-out and setting: with `CCC1=CC2CN(C1)Cc1c([nH]c3ccccc13)[C@@](C(=O)OC)(c1cc3c(cc1OC)N(C)[C@H]1[C@@](O)(C(=O)OC)[C@H](OC(C)=O)[C@]4(CC)C=CCN5CC[C@]31[C@@H]54)C2` (stereo not given in full) the figure was 105 nM (active).

As for `CCN(CCCO)CCCOc1ccc2c(Nc3cc(CC(=O)Nc4cccc(F)c4)[nH]n3)ncnc2c1`, the “activity change, negative = inhibition” value was -7.2%. Regarding `CC[n+]1c(-c2ccccc2)c2cc(N)ccc2c2ccc(N)cc21`, the Potency is 332 nM (active). On to `Cc1ccc(C(=O)N(CCCN)C(c2nc3cc(Cl)ccc3c(=O)n2Cc2ccccc2)C(C)C)cc1` (stereo not given), for which the Potency was 1180 nM (active). The same measure, in the same setting: with `CC[C@@H]1C(=O)N(C)c2cnc(Nc3ccc(C(=O)NC4CCC(N5CCN(CC6CC6)CC5)CC4)cc3OC)nc2N1C(C)C` (stereo not given in full) the figure was 52.6 nM (active); with `COc1cc2ncn(-c3cc(OCc4ccccc4C(F)(F)F)c(C(N)=O)s3)c2cc1OC`, 1910 nM (active).

For the molecule `C[C@@H]1O[C@@H](O[C@H]2[C@H](O)[C@@H](O)[C@H](O[C@H]3[C@H](O[C@H]4CC[C@@]5(C)C(=CC[C@@H]6C5CC[C@]5(C)[C@@H]7[C@H](C[C@@H]65)O[C@]5(CC[C@@](C)(CO[C@@H]6O[C@H](CO)[C@@H](O)[C@H](O)[C@H]6O)O5)[C@H]7C)C4)O[C@H](CO)[C@@H](O)[C@@H]3O)O[C@@H]2CO)[C@H](O)[C@H](O)[C@H]1O` (stereo not given in full), the Potency is 353 nM (active). Still for that read-out and setting: the value for `CN(C)C1CCN(C(=O)c2ccc(NC(=O)Nc3nc(N4CCOCC4)nc(N4CCOCC4)n3)cc2)CC1` was 469 nM (active). The same measure, in the same setting: with `CN(c1ncccc1CNc1nc(Nc2ccc3c(c2)CC(=O)N3)ncc1C(F)(F)F)S(C)(=O)=O` the figure was 4180 nM (active). As for `CCN(CC)Cc1ccc(C(=O)N(CCc2ccccc2OC)[C@@H]2CCNC2)cc1`, the “activity change, negative = inhibition” value was 0%. Turning to `CC[C@@H]1C(=O)N(C)c2cnc(Nc3ccc(C(=O)NC4CCN(C)CC4)cc3OC)nc2N1C1CCCC1`, the Potency was 46.9 nM (active). For the molecule `Cc1cc(Nc2cc(NC(=O)c3c(Cl)cccc3Cl)ccn2)nc(N)n1`, the Potency is 4180 nM (active). On to `CCCC(C=O)NC(=O)C(CC(C)C)NC(=O)C(CC(C)C)NC(=O)OCc1ccccc1` (stereo not drawn) (Cbz-Leu-Leu-[Nva]-aldehyde; configuration not given here), for which the Potency is 1480 nM (active). Same read-out and setting: the value for `Cc1cc(N)c2ccccc2[n+]1CCCCCCCCCC[n+]1c(C)cc(N)c2ccccc21` was 5900 nM (active). The same measure, in the same setting: the value for `COCCn1c2c([n+](Cc3cnccn3)c1C)C(=O)c1ccccc1C2=O` was 16.6 nM (active). Consider `CC(=O)C1(O)Cc2c(O)c3c(c(O)c2C(OC2CC(N)C(O)C(C)O2)C1)C(=O)c1c(O)cccc1C3=O` (stereo not given), for which the Potency was 41.8 nM (active). Same read-out and setting: with `C/C=C1/NC(=O)C2CSSCCC=CC(CC(=O)NC(C(C)C)C(=O)N2)OC(=O)C(C(C)C)NC1=O` (stereo not given) the figure was 52.6 nM (active). `CCn1c(-c2nonc2N)nc2c(C#CC(C)(C)O)ncc(OC[C@H]3CCCNC3)c21`: the Potency is 1180 nM (active). Still for that read-out and setting: the value for `CN(C)C1CCN(C(=O)c2ccc(NC(=O)Nc3ccc(-c4nc(N5CCOCC5)nc(N5CCOCC5)n4)cc3)cc2)CC1` was 469 nM (active). Regarding `C[C@@]12O[C@@H](C[C@]1(O)CO)n1c3ccccc3c3c4c(c5c6ccccc6n2c5c31)CNC4=O`, the Potency is 2640 nM (active). Still for that read-out and setting: with `COc1ccc(CC2C(=O)NC(C)C(=O)N(C)C3Cc4ccc(cc4)Oc4cc(ccc4OC4OC(CO)C(O)C(O)C4O)CC(C(=O)NC(C)C(=O)NC(C)C(=O)N2C)N(C)C3=O)cc1` (stereo not given) the figure was 88.8 nM (active); with `C=CCn1c(=O)c2cnc(Nc3ccc(N4CCN(C)CC4)cc3)nc2n1-c1cccc(C(C)(C)O)n1`, 1180 nM (active).

As for `CC(NCc1ccc2c(c1)nc(NC(=O)c1ccc(-c3cn[nH]c3)s1)n2CC(C)(C)O)C(C)(C)C` (stereo not given), the Potency was 332 nM (active). `CCc1c(O)cc(O)c(C(=O)c2ccc(OCCN3CCOCC3)c(OC)c2)c1CC(=O)N(CCOC)CCOC`: the Potency was 743 nM (active). Still for that read-out and setting: with `Cc1cc(Nc2cc(N3CCN(C)CC3)nc(Sc3ccc(NC(=O)C4CC4)cc3)n2)n[nH]1` the figure was 6620 nM (active). Same read-out and setting: with `COc1cc(C(=O)NC2CCN(C)CC2)ccc1Nc1ncc2c(n1)N(C1CCCC1)CC(F)(F)C(=O)N2C` the figure was 41.8 nM (active).

The values above are taken from PubChem BioAssay AID1508637 (National Center for Advancing Translational Sciences (NCATS), 2021).
